Compounds without any hit were thinned out: in the full panel of roughly 83,000, 20% have a hit.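 Growth was measured after 48 h exposure to one concentration of compound in 96-well plates. Values under 10 count as active.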 Unmarked numbers belong to inactive results. Active and inactive are the calls of the source.
Columns and labels:
Test in all cases: NCI-60 one-dose screen, 48 h (100 = growth as untreated, 0 = no growth, -100 = all killed)
Details in all cases: 10 µM unless noted
SK-MEL-2 melanoma = system: SK-MEL-2 melanoma
EKVX NSCLC = system: EKVX NSCLC
SN12C renal = system: SN12C renal
UO-31 renal = system: UO-31 renal
TK-10 renal = system: TK-10 renal
ACHN renal = system: ACHN renal
CAKI-1 renal = system: CAKI-1 renal
A498 renal = system: A498 renal
CCRF-CEM leukemia = system: CCRF-CEM leukemia
MOLT-4 leukemia = system: MOLT-4 leukemia

Row | Compound | growth (SK-MEL-2 melanoma) | growth (EKVX NSCLC) | growth (SN12C renal) | growth (UO-31 renal) | growth (TK-10 renal) | growth (ACHN renal) | growth (CAKI-1 renal) | growth (A498 renal) | growth (CCRF-CEM leukemia) | growth (MOLT-4 leukemia)
1 | N#Cc1nc(-c2ccc(Cl)cc2)cc(-c2ccc(Nc3nc(N4CCCCC4)nc(N4CCCCC4)n3)cc2)c1N | 106% | 91.8% | 104% | 80% | 120% | 96.8% | 83.8% | 110% | 107% | 99.2%
2 | Cc1ccc(-c2cnc3sc4ccc(Cl)cc4n23)cc1 | 103% | 67.1% | 93% | 64.9% | 158% | 92.2% | 84.2% | 88.2% | 106% | 96.7%
3 | COc1ccc(/C(=C\c2ccc3c(c2)OCO3)C(=O)Nc2nc3ccccc3s2)cc1 | 95.2% | 102% | 98.3% | 91.9% | 104% | 96.6% | 91.4% | 99.9% | 95.4% | 70.9%
4 | NCCCOc1cc2ccccc2cc1C(=O)NCCCOc1cc2ccccc2cc1C(=O)Nc1ccc(Cl)cc1O | -73.8% (active) | -45.6% (active) | -78.5% (active) | -95.4% (active) | -95.5% (active) | -95.9% (active) | -89.9% (active) | -38.7% (active) | -16.3% (active) | -20.6% (active)
5 | Cn1nc(C(F)(F)F)cc1-c1c[nH]c(OCc2ccc(Cl)cc2)c(-c2ccc(Cl)c(C(F)(F)F)c2)c1=O | -31.4% (active) | 5.56% (active) | 4.1% (active) | -1.38% (active) | 3.46% (active) | -15.8% (active) | -22.7% (active) | -60.9% (active) | 10.5% | -9.43% (active)
6 | COc1cc2c(cc1I)-c1c(cc(OC)c(OC)c1OC)CC[C@@H]2NC(C)=O | 18.7% | 44.6% | 26.2% | 29.5% | 59% | 33.2% | 8.95% (active) | -30.6% (active) | 22.4% | 24.3%
7 | CCCCC(CCc1ccccn1)C(=O)c1ccccc1 (stereo not given) | 116% | 102% | 122% | 79.7% | 127% | 116% | 99.5% | 105% | 98.3% | 112%
8 | Cc1cc(C)cc(NC(=O)Cn2nncc2CN2C(=O)CSC2=O)c1 | 106% | 90.3% | 103% | 99.7% | 99.8% | 99.6% | 95.2% | 118% | 113% | 105%
9 | Cc1ccc(NC(=O)Cn2nncc2CN2C(=O)CSC2=O)cc1C | 102% | 91.3% | 105% | 91.6% | 98.8% | 100% | 96.8% | 93.3% | 106% | 103%
10 | CC[C@H](Nc1nc(N)nc(N)c1Cl)c1nc2cccc(NCc3ccc(C(=O)NO)cc3)c2c(=O)n1-c1ccccc1 | 71.5% | 42% | 10% | 20.6% | -1.39% (active) | 3.82% (active) | 39.6% | -12.7% (active) | 7.44% (active) | 0.294% (active)
11 | CCCCNCC(O)c1cc2c(Cl)cc(Cl)cc2c2cc(C(F)(F)F)ccc12 (stereo not given) | -65.4% (active) | -59.1% (active) | -82.2% (active) | -81.2% (active) | -88.2% (active) | -78.7% (active) | -65.1% (active) | -19.7% (active) | -49.6% (active) | -54.8% (active)
12 | C#CC[C@@H]1C[C@]2(C)[C@H]3CC[C@@H]4[C@H]5C(C(=C)C)CC[C@]5(C(=O)NCCCN5CCN(CCCN)CC5)CC[C@@]4(C)[C@]3(C)CC[C@H]2C(C)(C)[C@H]1OC(C)=O (stereo not given in full) | -18.1% (active) | 51.9% | -84.4% (active) | -95.3% (active) | -91.5% (active) | -97.8% (active) | -96.1% (active) | 98.6% | -29.6% (active) | -28.3% (active)
13 | COC(=O)/C=C/c1cc(OC(C)=O)c2c(c1)[C@@H](C(=O)OC)[C@H](c1ccc(OC(C)=O)c(OC(C)=O)c1)O2 | 37.9% | 34.2% | 24.2% | 39.3% | 48.5% | 24.3% | 17.9% | -14.3% (active) | 6.74% (active) | 14.9%
14 | CN1CCN(Cc2ccc(NC(=O)c3cncc(C#Cc4cnc5cccnn45)c3)cc2C(F)(F)F)CC1 | -58.6% (active) | -39.1% (active) | 3.05% (active) | 0.419% (active) | -4.27% (active) | 5.04% (active) | 5.93% (active) | -33.1% (active) | 5.9% (active) | -1.76% (active)
15 | CCc1oc2ccccc2c1C(=O)c1cc(I)c(O)c(I)c1 | 1.14% (active) | 84.5% | 46.4% | 80% | 87.7% | 72.9% | 45.9% | 98.2% | 66.2% | 32.5%
16 | C=CCN(CCOC(=O)c1ccc([N+](=O)[O-])cc1)CCOC(=O)c1ccc([N+](=O)[O-])cc1 | 110% | 96.1% | 143% | 69.9% | 114% | 95% | 86.1% | 95.2% | 94.3% | 96.2%
17 | C#CC[C@@H]1C[C@]2(C)[C@H]3CC=C4[C@H]5[C@@H](C)[C@H](C)CC[C@]5(C(=O)NCCCCCCCCN)CC[C@@]4(C)[C@]3(C)CC[C@H]2C(C)(C)[C@H]1OC(C)=O | 104% | 95% | 76.1% | 67.2% | 80.5% | 85.8% | -69.7% (active) | 94.5% | -34.6% (active) | -19.8% (active)
18 | C#CC[C@@H]1C[C@]2(C)[C@H]3CC[C@@H]4[C@H]5C(C(=C)C)CC[C@]5(C(=O)NCCCCCCCCN)CC[C@@]4(C)[C@]3(C)CC[C@H]2C(C)(C)[C@H]1OC(C)=O (stereo not given in full) | 112% | 103% | 96.3% | 75.5% | 96.5% | 111% | 69.9% | 95.6% | -8.23% (active) | 5.47% (active)
19 | CCCc1cc2c(cc1CN(Cc1cc3c(cc1CCC)OCO3)C(=N)OCC)OCO2 | 81.3% | 75% | 80% | 67.3% | 72.9% | 90.4% | 83.5% | 97.6% | 80.4% | 93.5%
20 | O=C(O)C1[S][Sb]([CH](C(=O)O)[CH](C(=O)O)[Sb]2[S]C(C(=O)O)C(C(=O)O)[S]2)[S]C1C(=O)O (stereo not given) | 64.7% | 98% | 90.2% | 77.4% | 124% | 96.5% | 96.3% | 101% | 52.9% | 63.7%

Row | Compound | growth (SK-MEL-2 melanoma) | growth (EKVX NSCLC) | growth (SN12C renal) | growth (UO-31 renal) | growth (TK-10 renal) | growth (ACHN renal) | growth (CAKI-1 renal) | growth (A498 renal) | growth (CCRF-CEM leukemia) | growth (MOLT-4 leukemia)
21 | Fc1cnccc1-c1nc2ccc3[nH]ncc3c2c2c1CCCC2 | -1.94% (active) | 35.6% | 25.6% | 11.6% | 13.7% | 7.42% (active) | -4.24% (active) | 0.691% (active) | 16.1% | 21.2%
22 | O=C1Cc2c([nH]c3ccc([N+](=O)[O-])cc23)-c2ccccc2N1 | -21.5% (active) | 17.1% | 44.1% | 4.74% (active) | 12% | 11.5% | 16.4% | -5.07% (active) | 1.61% (active) | 2.18% (active)
23 | NC(=Nc1ccccc1)SCCCSC(N)=Nc1ccccc1 | 90.8% | 78.8% | 89.3% | 42.1% | 101% | 81.5% | 76.4% | 80.2% | 79.3% | 90.8%
24 | CCCCCCCCCCC(C(O)c1ccccc1)N1CCCCC1 (stereo not given) | 53.8% | 33.5% | 43.2% | -1.17% (active) | 76.8% | 42.1% | -21.1% (active) | 75.1% | 0.764% (active) | 6.36% (active)
25 | Cc1cc(C#Cc2ccccc2)ccc1-n1c(/C=C/c2ccc(F)cc2)nc2ccccc2c1=O | 71% | 46.5% | 73% | 36.2% | 94.4% | 78.6% | 55.2% | 94.1% | 74.3% | 44.7%
26 | COc1cccc2nc(Nc3cccc(NC(=O)c4ccc(N5CCN(C)CC5)c(C(F)(F)F)c4)c3)ccc12 | 77.4% | 66.7% | 45.7% | 22.1% | 51.1% | 26.8% | 24.8% | 64.4% | 12.5% | -16.6% (active)
27 | CCCCCCCCCCCCCCCCOc1ccc(S(=O)(=O)N(C)C)cc1[N+](=O)[O-] | 97.1% | 98.8% | 93.1% | 98.5% | 86% | 93.5% | 99.1% | 118% | 114% | 103%
28 | Cc1[nH]nc2ccc3nc(-c4ccc5[nH]ncc5c4)c4c(c3c12)CCCC4 | -15.5% (active) | 20.2% | 23.2% | 12.8% | 10.3% | 6.93% (active) | 12.5% | -10.8% (active) | 16.8% | 3.85% (active)
29 | O=C1c2ccccc2C2N1CCC1CCc3ccccc3N12 (stereo not given) | 99.7% | 104% | 94.8% | 55.1% | 108% | 99.3% | 88.4% | 75.5% | 105% | 101%
30 | CCCCCCCCCCCC1=NC(C)(C)CN1C(C)(C)CO | 49.4% | 64.6% | 59.8% | 46.7% | 70.3% | 56.7% | 63.2% | 90.1% | 26.6% | 74%
31 | CCN(CC)CCNc1c(C)cc(CO)c(Cl)c1C | 112% | 110% | 97.7% | 111% | 106% | 106% | 104% | 89% | 101% | 93%
32 | Cc1cc(NC(=O)c2ccc(N)cc2)ccc1N=Nc1ccc2cc(S(=O)(=O)O)cc(S(=O)(=O)O)c2c1 | 121% | 99.9% | 109% | 101% | 97.9% | 95.2% | 91.5% | 90.6% | 87.1% | 112%
33 | CCCCNCC(O)c1cc(-c2ccc(C(F)(F)F)cc2)nc(-c2ccc(C(F)(F)F)cc2)c1 (stereo not given) | -67.1% (active) | -61.8% (active) | -73.2% (active) | -88.2% (active) | -94.4% (active) | -71.6% (active) | -73% (active) | -68.1% (active) | -36.4% (active) | -56.7% (active)
34 | CCc1ccc(Nc2ncnc3c2cnn3-c2cccc(Br)c2)cc1 | 108% | 102% | 101% | 85.6% | 107% | 108% | 89.3% | 70.7% | 131% | 101%
35 | C/C(=C\C(=N\N=C(N)N)c1ccc(Cl)cc1)c1ccc(Cl)cc1 | -86.4% (active) | -28.2% (active) | -73.8% (active) | -80.1% (active) | -83.4% (active) | -85.8% (active) | -58.4% (active) | -93.6% (active) | -22.5% (active) | -48% (active)
36 | C/C(=N\NC(=S)Nc1ccccc1)c1ccccn1 | 73.5% | 12.9% | 39.2% | -1.12% (active) | 50.9% | 17.7% | 6.16% (active) | 29.1% | 16.7% | 8.83% (active)
37 | COc1ccc(Br)c2ccccc12 | 113% | 94% | 112% | 70.3% | 118% | 102% | 95.3% | 135% | 103% | 91.6%
38 | O=C1C=CC(=O)N1c1cccc(N2C(=O)C=CC2=O)c1 | 111% | 95.6% | 106% | 28.4% | 33.1% | -26% (active) | 37.3% | 111% | -22.3% (active) | 103%
39 | N[C@@H](CO)C(=O)O | 116% | 84.3% | 101% | 83.4% | 125% | 107% | 91.2% | 85.3% | 94.8% | 101%
40 | C=CCOc1c(Br)cc(Br)cc1Br | 69.3% | 64% | 62.9% | 28.2% | 102% | 48.7% | 76.5% | 55.9% | 43.6% | 64.6%

Reference: PubChem BioAssay (NCI)
